Screening data: PubChem, National Center for Advancing Translational Sciences (NCATS)
Tau fibril FP: qHTS for Inhibitors of Tau Fibril Formation, Fluorescence Polarization. Microtubule-associated protein tau (Homo sapiens), P10636. K18 P301L tau heparin fibrillization, Alexa594 FP, 6 h. Potency, µM (titrated, usually from 57.7 µM), actives largely listed as inhibitors. hit rate 0.39% among 280,000; further: nearly all actives have a fitted effect of over 55% in size
Target sequence (P10636 561-689 P618L limits assumed): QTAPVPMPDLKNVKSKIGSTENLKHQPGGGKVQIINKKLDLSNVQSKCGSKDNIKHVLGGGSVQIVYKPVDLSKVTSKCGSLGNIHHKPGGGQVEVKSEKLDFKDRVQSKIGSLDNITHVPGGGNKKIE
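Quantitative HTS format: compounds meet 15 uM recombinant K18 P301L tau and Alexa 594-tau tracer in 100 mM sodium acetate pH 7; 20 uM heparin triggers fibrillization at 37 C over 6 hr; FP gives the signal.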
Tau ThT inhib: qHTS for Inhibitors of Tau Fibril Formation, Thioflavin T Binding. AID 1460, 2008. hit rate 2.1% among 270,000. Microtubule-associated protein tau (Homo sapiens), P10636. recombinant tau K18 P301L, heparin-induced fibrillization, ThT fluorescence. Potency, µM (highest dose often 57.4 µM), actives largely listed as inhibitors; further: nearly all actives have a fitted effect of over 55% in size
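Using a mix of unlabeled (15 uM) and Alexa 594-labeled (0.24 uM) tau K18 P301L, heparin-triggered fibrillization over 6 hr at 37 C was scored by ThT fluorescence.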
HTT aggregate: qHTS Multiplex Assay to Identify Dual Action Probes in a Cell Model of Huntington: Aggregate Formation (GFP); Potency, µM (top dose mostly 46.1 µM), usual class: inhibitors; hit rate 1.1% among 220,000; PC12 HttQ103-GFP aggregates, Acumen cytometry, 40 h; AID 1688, 2009; further: nearly all actives have a fitted effect of over 60% in size
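Inducible Q103 Huntingtin exon 1–GFP PC12 line, 1500 cells/well in phenol red free DMEM with 5% equine and 5% calf serum. Tebufenozide 100 nM induced expression; compounds titrated; aggregates quantified by cytometry.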
Tau fluor cs: Counterscreen qHTS for Inhibitors of Tau Fibril Formation, Fluorescence Polarization; tau K18 P301L Alexa594 fluorescence, heparin fibrillization; Potency, µM (series often up to 57.7 µM); hit rate 0.93% among 280,000; further: nearly all actives have a fitted effect of over 55% in size
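Human tau K18 P301L (15 uM unlabeled, 0.24 uM Alexa 594-labeled) in 100 mM sodium acetate pH 7 with 20 uM heparin, 6 hr at 37 C. ThT 30 uM added, 1 hr ambient; Alexa 594 FP and total fluorescence read at 555/632 nm.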
HTT ATP protect: qHTS Multiplex Assay to Identify Dual Action Probes in a Cell Model of Huntington: Cytoprotection (ATP); PC12 HTT-Q103 induced, cytoprotection, ATP luminescence, 40 h; Potency, µM (doses to about 56.4 µM), usual class: activators; hit rate 0.14% among 230,000; further: nearly all actives have a fitted effect of over 45% in size
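Readout: ATPlite luminescence (ATP level). Model: stable PC12, inducible Htt exon1 Q103-GFP. Inducer: tebufenozide, 100 nM final. Compounds: dose series. No G418 in medium.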
Of the large screens only hits and unclear results are named; the others gave an inactive call; [ ] = dose if it differs, or a comment. Most compounds without a hit are left out; they make up all but 3.7% or so of the library. The call rests on the fitted dose curve; in most records, active means well fitted curve in the direction sought with a large enough effect; inconclusive means small, poorly fitted or top-dose-only effect, or another doubt; inactive means no such curve, though single readings can be large; an effect the other way counts as inactive or inconclusive.

COC(=O)c1cc2oc3ccccc3c2n1CC(=O)Nc1ccc(C)c(F)c1	Tau fibril FP inconclusive (no result: HTT aggregate, HTT ATP protect)
O=[N+]([O-])c1cc(C2Nc3cccc4cccc(c34)N2)ccc1Cl	Tau fibril FP inconclusive, Tau ThT inhib 18µM, Tau fluor cs 18µM[quencher]
Cc1ccc(NCc2nc3ccccc3n2C)cc1	none
Cc1ccc2nc(-c3ccc(N)cc3)sc2c1S(=O)(=O)O	none (no result: Tau fibril FP, Tau ThT inhib, HTT aggregate, Tau fluor cs)
O=[N+]([O-])c1ccc(Sc2n[nH]c(-c3ccc(Cl)cc3Cl)n2)nc1	HTT aggregate inconclusive, HTT ATP protect 0.794µM
CCOc1ccccc1N(C)C(=O)c1c2c(nc3ccccc13)C(=O)N(C1CCCCC1)C2	none (no result: HTT aggregate, HTT ATP protect)
COc1ccc(S(=O)(=O)c2c(Nc3c(C)cccc3C)sc(C(=O)c3ccc(F)cc3)c2N)cc1	none (no result: HTT aggregate, HTT ATP protect)
O=C(O)CCCc1ccc2ccc3ccccc3c2c1	none (no result: Tau fibril FP, Tau ThT inhib, HTT aggregate, Tau fluor cs)
O=C(/C=C/c1ccc(Cl)c(Cl)c1)n1cccn1	Tau fibril FP inconclusive, Tau ThT inhib 14.1µM
O=P(c1ccccc1)(c1ccccc1)c1nc(-c2ccccc2)oc1NCc1ccccc1	Tau ThT inhib inconclusive, HTT aggregate 11.2µM
O=c1[nH][nH]c(C(F)(F)F)c1C=Nc1ccccc1	none
CC(=O)Nc1ccc(C2=NN(c3ccccc3)C(c3cccs3)C2)cc1 (stereo not given)	Tau fibril FP inconclusive, Tau fluor cs 8.9µM[quencher]
Cn1c(=O)c(=O)n(C)c2cc(N3CCCC3)c(NC(=O)c3ccc(C(C)(C)C)cc3)cc21	none (no result: HTT aggregate, HTT ATP protect)
Cc1ccc2c(Sc3ccc(Cl)cc3)c(C(=O)N3CCC(C)CC3)[nH]c2c1	none (no result: HTT aggregate, HTT ATP protect)
CN(C)c1ccc(C(c2nnnn2C(C)(C)C)N2CCN(C(=O)c3ccco3)CC2)cc1 (stereo not given)	Tau ThT inhib 16µM, Tau fluor cs inconclusive
COc1ccccc1NC(=O)CSC(N)=O	Tau fibril FP inconclusive, Tau ThT inhib 32µM
COc1ccccc1NC(=O)CSc1nnc(NC(=O)Nc2ccc(C)cc2)s1	Tau fibril FP 16µM, Tau fluor cs inconclusive (no result: HTT aggregate, HTT ATP protect)
O=C(/C(=C/O)N=Nc1cccc(C(F)(F)F)c1)c1ccccc1	Tau ThT inhib inconclusive, HTT aggregate inconclusive
Cc1ccc2nc(-c3ccc(NC(=S)NC4CC(C)(C)NC(C)(C)C4)cc3)sc2c1	Tau fibril FP 11µM, Tau ThT inhib inconclusive, Tau fluor cs 7.9µM[quencher]
O=C(Nc1ccc(Br)cc1)C1CCCN1S(=O)(=O)c1ccc(F)cc1 (stereo not given)	none (no result: HTT aggregate, HTT ATP protect)
O=C(Oc1c(CN2CCOCC2)cc(Cl)c2cccnc12)c1ccc(F)cc1	HTT aggregate 1µM
Cc1ccc(C(=O)N2CCN(c3ccc([N+](=O)[O-])c(NCc4cccnc4)c3)CC2)cc1	Tau ThT inhib 13µM
COc1ccc(C=C2C(=O)c3ccccc3C2=O)cc1O	Tau ThT inhib 8.91µM
COc1cc(CNCc2ccco2)ccc1OCc1ccccc1	HTT ATP protect inconclusive
Cc1ccc(C2=N/C(=C\c3cccs3)C(=O)N2Nc2ccccc2)cc1	Tau ThT inhib inconclusive, HTT aggregate inconclusive, Tau fluor cs inconclusive
Cc1cccc(CNC(=O)c2cccc(NC(=O)N3CCSc4ncccc43)c2)c1	none (no result: HTT aggregate, HTT ATP protect)
CC(C)n1c(-c2ccccc2F)n[nH]c1=S	none
O=C(O)c1ccc(-n2c(O)c(C=C3N=c4ccccc4=N3)sc2=S)cc1	Tau ThT inhib 18µM, Tau fluor cs inconclusive
O=[N+]([O-])c1ccc(N2CCCC2)cc1N1CCCC1	Tau ThT inhib 18µM
CCc1cc(SC#N)cc(C)c1N	Tau fibril FP inconclusive, Tau ThT inhib 14.1µM, HTT aggregate inconclusive
Cc1ccc(-c2nnc(N3CCN(C(=O)Cn4c(=O)n(C)c5ccccc54)CC3)c3ccccc23)cc1	HTT aggregate inconclusive
Nc1cc(N2CCOCC2)c(Cl)cc1[N+](=O)[O-]	Tau ThT inhib inconclusive
